This is an account of results in PMC7862700, “An all-to-all approach to the identification of sequence-specific readers for epigenetic DNA modifications on cytosine”.

What all share (assay): DAPPL (digital affinity profiling via proximity ligation, sequencing); 10 mM Tris-HCl pH 7.5, 50 mM NaCl, 1 mM DTT, 4% glycerol, room temperature, 30 min; GST-TFs on glutathione beads, 16-mer random dsDNA library, 0.1% formaldehyde crosslink after washing; high values mean tight binding
Assay [1] addresses T1, FEV (Homo sapiens, UniProt Q99581 1-238).
T1 sequence: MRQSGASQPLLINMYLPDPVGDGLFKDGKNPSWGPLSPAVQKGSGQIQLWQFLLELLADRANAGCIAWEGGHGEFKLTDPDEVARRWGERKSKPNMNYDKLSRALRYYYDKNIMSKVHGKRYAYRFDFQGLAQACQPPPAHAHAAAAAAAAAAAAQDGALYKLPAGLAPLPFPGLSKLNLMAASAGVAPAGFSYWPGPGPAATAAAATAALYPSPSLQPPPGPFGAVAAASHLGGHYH
Conditions: protein: recombinant; tags: N-terminal GST; dsDNA, one strand shown. Summed up:
(§1)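 Binding signal is each hexamer's read frequency for a factor divided by its frequency in the tag-only sample. The factors were GST-fused human transcription factors from yeast, captured on glutathione beads, DNA-barcoded and pooled with that sample. Pools were incubated with 200 nmole of a random double-stranded 16-mer DNA library in Tris/NaCl/DTT/glycerol buffer at room temperature for 30 min, then washed, crosslinked with 0.1% formaldehyde, proximity-ligated with BsaI/T4 ligase (1 h, 37 °C), PCR-amplified and sequenced on an Illumina NextSeq500.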

Assay [2] concerns the target ETV5 (Homo sapiens, UniProt P41161 1-510). Conditions: protein: recombinant; tags: N-terminal GST; dsDNA, one strand shown. Put shortly: as §1
In assay [3] the target is HSF1 (Homo sapiens, UniProt Q00613 1-529). The note with it: protein: recombinant; tags: N-terminal GST; chain copies: 3; dsDNA, one strand shown. Summed up:
as §1

The target of assay [4] is T2, SPIC (Homo sapiens, UniProt Q8N5J4 1-248).
T2 sequence: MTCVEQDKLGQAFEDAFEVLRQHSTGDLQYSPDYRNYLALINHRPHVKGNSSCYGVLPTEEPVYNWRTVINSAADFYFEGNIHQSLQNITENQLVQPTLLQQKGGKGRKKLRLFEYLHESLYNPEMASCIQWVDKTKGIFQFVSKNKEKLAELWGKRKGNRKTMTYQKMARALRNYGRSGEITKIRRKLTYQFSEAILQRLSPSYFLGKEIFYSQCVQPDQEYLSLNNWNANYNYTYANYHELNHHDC
The note with it: protein: recombinant; tags: N-terminal GST; dsDNA, one strand shown. Put shortly:
as §1

Assay [5] addresses ELF4 (Homo sapiens, UniProt Q99607 1-663). The note with it: protein: recombinant; tags: N-terminal GST; dsDNA, one strand shown. Put shortly: as §1
For assay [6], the target named is T3, ELK4 (Homo sapiens, UniProt P28324-2 1-405).
T3 sequence: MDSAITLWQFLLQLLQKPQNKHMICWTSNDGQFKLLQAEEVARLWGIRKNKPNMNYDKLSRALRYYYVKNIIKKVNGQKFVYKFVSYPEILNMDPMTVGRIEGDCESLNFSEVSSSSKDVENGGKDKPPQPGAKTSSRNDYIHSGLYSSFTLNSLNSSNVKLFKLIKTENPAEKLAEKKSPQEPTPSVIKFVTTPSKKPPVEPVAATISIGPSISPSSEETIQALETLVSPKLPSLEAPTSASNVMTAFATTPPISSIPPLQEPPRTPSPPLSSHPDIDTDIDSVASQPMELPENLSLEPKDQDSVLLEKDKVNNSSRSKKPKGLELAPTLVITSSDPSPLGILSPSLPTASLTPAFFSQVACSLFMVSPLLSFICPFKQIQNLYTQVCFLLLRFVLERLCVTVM
The note with it: protein: recombinant; tags: N-terminal GST; dsDNA, one strand shown. Summed up: as §1

Assay [7] addresses T4, ETV2 (Homo sapiens, UniProt O00321 1-342).
T4 sequence: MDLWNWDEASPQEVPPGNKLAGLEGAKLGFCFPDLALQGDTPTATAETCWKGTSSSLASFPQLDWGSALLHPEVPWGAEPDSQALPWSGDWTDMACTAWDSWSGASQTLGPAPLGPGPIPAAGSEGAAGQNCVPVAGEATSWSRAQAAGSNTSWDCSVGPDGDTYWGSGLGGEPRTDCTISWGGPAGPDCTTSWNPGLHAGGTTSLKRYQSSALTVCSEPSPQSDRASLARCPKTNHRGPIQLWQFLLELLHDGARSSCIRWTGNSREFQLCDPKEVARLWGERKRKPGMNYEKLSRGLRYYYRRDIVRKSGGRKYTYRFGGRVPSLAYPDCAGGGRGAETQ
The note with it: protein: recombinant; tags: N-terminal GST; dsDNA, one strand shown. Summed up: as §1

Assay [8] addresses T5, ELF3 (Homo sapiens, UniProt P78545 1-371).
T5 sequence: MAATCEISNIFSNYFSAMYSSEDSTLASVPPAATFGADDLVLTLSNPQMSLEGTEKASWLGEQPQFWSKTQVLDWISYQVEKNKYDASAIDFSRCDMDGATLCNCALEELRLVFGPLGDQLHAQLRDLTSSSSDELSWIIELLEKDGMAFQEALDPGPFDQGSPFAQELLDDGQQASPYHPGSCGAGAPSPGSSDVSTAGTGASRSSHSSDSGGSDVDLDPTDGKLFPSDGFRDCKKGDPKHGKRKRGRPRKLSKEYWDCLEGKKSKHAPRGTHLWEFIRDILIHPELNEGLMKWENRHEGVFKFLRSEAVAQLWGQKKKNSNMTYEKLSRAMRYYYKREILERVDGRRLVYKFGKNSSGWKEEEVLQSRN
The note with it: protein: recombinant; tags: N-terminal GST; dsDNA, one strand shown. Put shortly: as §1

The target of assay [9] is CRX (Homo sapiens, UniProt O43186 1-299). The note with it: protein: recombinant; tags: N-terminal GST; dsDNA, one strand shown. Summed up: as §1
Chain of CRX (O43186 whole entry): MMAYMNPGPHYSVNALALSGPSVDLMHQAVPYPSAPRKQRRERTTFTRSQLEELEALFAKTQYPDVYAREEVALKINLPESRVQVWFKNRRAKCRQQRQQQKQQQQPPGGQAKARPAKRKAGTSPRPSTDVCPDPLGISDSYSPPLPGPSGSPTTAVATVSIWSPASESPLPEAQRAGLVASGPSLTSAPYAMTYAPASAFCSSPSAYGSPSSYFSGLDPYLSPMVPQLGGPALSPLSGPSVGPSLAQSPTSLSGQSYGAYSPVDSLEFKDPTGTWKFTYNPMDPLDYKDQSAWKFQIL
Assay [10] has as its target ETV1 (Homo sapiens, UniProt P50549 1-477). Conditions: protein: recombinant; tags: N-terminal GST; dsDNA, one strand shown. Put shortly: as §1

Chain of ELF4 (Q99607 whole entry): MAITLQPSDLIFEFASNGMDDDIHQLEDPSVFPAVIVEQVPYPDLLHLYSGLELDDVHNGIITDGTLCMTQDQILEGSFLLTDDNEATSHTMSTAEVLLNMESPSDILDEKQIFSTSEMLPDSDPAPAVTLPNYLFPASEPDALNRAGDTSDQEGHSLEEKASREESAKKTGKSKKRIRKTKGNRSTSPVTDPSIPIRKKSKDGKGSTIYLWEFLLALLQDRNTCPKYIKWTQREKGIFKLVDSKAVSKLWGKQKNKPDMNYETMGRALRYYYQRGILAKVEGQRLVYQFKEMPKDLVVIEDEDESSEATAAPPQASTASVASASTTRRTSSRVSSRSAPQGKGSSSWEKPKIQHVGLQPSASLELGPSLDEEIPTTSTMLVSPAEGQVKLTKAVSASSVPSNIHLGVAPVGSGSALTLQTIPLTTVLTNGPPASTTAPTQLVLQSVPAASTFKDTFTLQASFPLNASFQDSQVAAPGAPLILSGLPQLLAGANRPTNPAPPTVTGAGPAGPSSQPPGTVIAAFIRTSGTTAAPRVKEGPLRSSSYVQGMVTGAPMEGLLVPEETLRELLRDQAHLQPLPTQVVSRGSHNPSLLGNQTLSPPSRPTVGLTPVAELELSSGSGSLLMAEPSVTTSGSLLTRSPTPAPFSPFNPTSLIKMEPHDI
Chain of HSF1 (Q00613 whole entry): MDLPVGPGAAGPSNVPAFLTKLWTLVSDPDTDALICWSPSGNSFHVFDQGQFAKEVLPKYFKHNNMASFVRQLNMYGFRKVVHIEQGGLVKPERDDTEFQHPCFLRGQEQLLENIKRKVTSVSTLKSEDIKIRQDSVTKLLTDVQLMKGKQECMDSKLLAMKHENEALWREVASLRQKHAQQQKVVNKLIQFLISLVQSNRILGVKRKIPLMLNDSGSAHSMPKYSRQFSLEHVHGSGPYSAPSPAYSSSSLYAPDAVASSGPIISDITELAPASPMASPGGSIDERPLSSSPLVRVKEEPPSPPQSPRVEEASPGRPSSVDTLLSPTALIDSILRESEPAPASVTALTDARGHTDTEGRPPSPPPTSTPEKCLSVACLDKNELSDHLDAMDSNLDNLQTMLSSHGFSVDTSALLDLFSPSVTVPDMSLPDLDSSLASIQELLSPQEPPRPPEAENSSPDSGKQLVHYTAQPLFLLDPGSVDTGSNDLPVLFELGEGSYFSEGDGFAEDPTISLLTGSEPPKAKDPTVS
Chain of ETV1 (P50549 whole entry): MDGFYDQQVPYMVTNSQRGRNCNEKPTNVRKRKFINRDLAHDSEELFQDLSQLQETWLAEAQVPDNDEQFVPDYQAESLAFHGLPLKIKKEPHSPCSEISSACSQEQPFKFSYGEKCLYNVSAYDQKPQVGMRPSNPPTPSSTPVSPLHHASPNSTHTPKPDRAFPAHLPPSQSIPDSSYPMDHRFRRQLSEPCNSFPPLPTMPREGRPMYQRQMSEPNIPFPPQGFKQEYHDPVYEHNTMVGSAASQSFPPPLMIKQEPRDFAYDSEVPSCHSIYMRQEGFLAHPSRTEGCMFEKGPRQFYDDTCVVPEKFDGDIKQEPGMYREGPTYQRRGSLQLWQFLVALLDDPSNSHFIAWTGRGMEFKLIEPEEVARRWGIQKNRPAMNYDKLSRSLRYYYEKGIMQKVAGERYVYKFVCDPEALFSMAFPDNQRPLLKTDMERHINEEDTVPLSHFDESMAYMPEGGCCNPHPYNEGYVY
Chain of ETV5 (P41161 whole entry): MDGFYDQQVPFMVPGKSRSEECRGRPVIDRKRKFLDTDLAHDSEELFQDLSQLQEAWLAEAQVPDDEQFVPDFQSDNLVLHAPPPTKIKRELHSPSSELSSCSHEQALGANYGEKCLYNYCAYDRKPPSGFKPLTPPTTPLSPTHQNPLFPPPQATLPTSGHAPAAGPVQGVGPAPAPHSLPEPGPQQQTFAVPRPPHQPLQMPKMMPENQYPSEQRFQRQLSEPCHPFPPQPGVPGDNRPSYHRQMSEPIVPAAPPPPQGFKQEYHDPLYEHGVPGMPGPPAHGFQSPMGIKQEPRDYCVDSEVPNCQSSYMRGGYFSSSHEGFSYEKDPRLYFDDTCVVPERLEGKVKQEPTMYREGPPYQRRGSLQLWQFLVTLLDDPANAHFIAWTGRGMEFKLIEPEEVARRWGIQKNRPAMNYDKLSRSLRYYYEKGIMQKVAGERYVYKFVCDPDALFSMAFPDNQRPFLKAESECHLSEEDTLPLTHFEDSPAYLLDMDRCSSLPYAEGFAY

In the case of ACTATG, the binding signal in assay [1] is 1.21 fold enrichment (6-mer frequency, TF over GST control); in assay [2], 1.19 fold enrichment (6-mer frequency, TF over GST control); in [3], 1.09 fold enrichment (6-mer frequency, TF over GST control); in assay [4], 1.37 fold enrichment (6-mer frequency, TF over GST control); in assay [5], 1.26 fold enrichment (6-mer frequency, TF over GST control); in assay [6], 1.08 fold enrichment (6-mer frequency, TF over GST control). For the same sequence, the binding signal was 1.24 fold enrichment (6-mer frequency, TF over GST control) in assay [7]; 1.09 fold enrichment (6-mer frequency, TF over GST control) in assay [8]; 1.02 fold enrichment (6-mer frequency, TF over GST control) in [9]; 1.24 fold enrichment (6-mer frequency, TF over GST control) in [10].

Consider TTCCGG, for which the binding signal in [1] is 8.68 fold enrichment (6-mer frequency, TF over GST control); in [2], 6.4 fold enrichment (6-mer frequency, TF over GST control); in assay [3], 1.93 fold enrichment (6-mer frequency, TF over GST control); in assay [4] it was 5.6 fold enrichment (6-mer frequency, TF over GST control); in [5], 5.4 fold enrichment (6-mer frequency, TF over GST control); in assay [6] it was 4.67 fold enrichment (6-mer frequency, TF over GST control). Moreover, the binding signal is 5.78 fold enrichment (6-mer frequency, TF over GST control) in assay [7]; 5.14 fold enrichment (6-mer frequency, TF over GST control) in assay [8]; 1.33 fold enrichment (6-mer frequency, TF over GST control) in [9]; 6.12 fold enrichment (6-mer frequency, TF over GST control) in assay [10].

Consider TAAGAA, for which the binding signal in [1] is 1.05 fold enrichment (6-mer frequency, TF over GST control); in assay [2] it was 1.1 fold enrichment (6-mer frequency, TF over GST control); in assay [3], 1.77 fold enrichment (6-mer frequency, TF over GST control); in assay [4], 1.21 fold enrichment (6-mer frequency, TF over GST control); in [5], 1.13 fold enrichment (6-mer frequency, TF over GST control); in [6], 1.09 fold enrichment (6-mer frequency, TF over GST control). In addition, the binding signal is 1.2 fold enrichment (6-mer frequency, TF over GST control) in [7]; 1.02 fold enrichment (6-mer frequency, TF over GST control) in assay [8]; 1.96 fold enrichment (6-mer frequency, TF over GST control) in assay [9]; 1.13 fold enrichment (6-mer frequency, TF over GST control) in assay [10].

On to TACACT, for which the binding signal in assay [1] was 1.5 fold enrichment (6-mer frequency, TF over GST control); in assay [2] it was 1.5 fold enrichment (6-mer frequency, TF over GST control); in assay [3], 1.31 fold enrichment (6-mer frequency, TF over GST control); in assay [4] it was 1.58 fold enrichment (6-mer frequency, TF over GST control); in assay [5], 1.42 fold enrichment (6-mer frequency, TF over GST control); in [6] it was 1.53 fold enrichment (6-mer frequency, TF over GST control). Further, the binding signal in [7] was 1.46 fold enrichment (6-mer frequency, TF over GST control); in assay [8], 1.36 fold enrichment (6-mer frequency, TF over GST control); in [9], 1.35 fold enrichment (6-mer frequency, TF over GST control); in assay [10], 1.59 fold enrichment (6-mer frequency, TF over GST control).

Regarding TCCTCG, the binding signal in [1] was 1.37 fold enrichment (6-mer frequency, TF over GST control); in [2], 1.51 fold enrichment (6-mer frequency, TF over GST control); in [3], 1.54 fold enrichment (6-mer frequency, TF over GST control); in assay [4], 1.45 fold enrichment (6-mer frequency, TF over GST control); in assay [5], 1.51 fold enrichment (6-mer frequency, TF over GST control); in [6] it was 1.41 fold enrichment (6-mer frequency, TF over GST control). Further, the binding signal in assay [7] is 1.66 fold enrichment (6-mer frequency, TF over GST control); in assay [8], 1.53 fold enrichment (6-mer frequency, TF over GST control); in [9], 1.37 fold enrichment (6-mer frequency, TF over GST control); in assay [10], 1.65 fold enrichment (6-mer frequency, TF over GST control).

As to ATTCTG, the binding signal in [1] was 1.23 fold enrichment (6-mer frequency, TF over GST control); in [2] it was 1.29 fold enrichment (6-mer frequency, TF over GST control); in [3], 2.18 fold enrichment (6-mer frequency, TF over GST control); in assay [4], 1.11 fold enrichment (6-mer frequency, TF over GST control); in assay [5], 1.37 fold enrichment (6-mer frequency, TF over GST control); in [6], 1.38 fold enrichment (6-mer frequency, TF over GST control). Moreover, the binding signal in assay [7] is 1.43 fold enrichment (6-mer frequency, TF over GST control); in [8], 1.08 fold enrichment (6-mer frequency, TF over GST control); in [9], 1.5 fold enrichment (6-mer frequency, TF over GST control); in assay [10] it was 1.45 fold enrichment (6-mer frequency, TF over GST control).

Take TTAACC: the binding signal is 1.29 fold enrichment (6-mer frequency, TF over GST control) in assay [1]; 1.22 fold enrichment (6-mer frequency, TF over GST control) in assay [2]; 1.8 fold enrichment (6-mer frequency, TF over GST control) in [3]; 1.26 fold enrichment (6-mer frequency, TF over GST control) in assay [4]; 1.32 fold enrichment (6-mer frequency, TF over GST control) in [5]; 1.31 fold enrichment (6-mer frequency, TF over GST control) in assay [6]. Moreover, the binding signal was 1.36 fold enrichment (6-mer frequency, TF over GST control) in assay [7]; 1.27 fold enrichment (6-mer frequency, TF over GST control) in assay [8]; 2.67 fold enrichment (6-mer frequency, TF over GST control) in [9]; 1.28 fold enrichment (6-mer frequency, TF over GST control) in assay [10].

In the case of CTCAAT, the binding signal in [1] was 1.23 fold enrichment (6-mer frequency, TF over GST control); in assay [2], 1.31 fold enrichment (6-mer frequency, TF over GST control); in [3], 1.17 fold enrichment (6-mer frequency, TF over GST control); in assay [4] it was 1.17 fold enrichment (6-mer frequency, TF over GST control); in [5], 1.26 fold enrichment (6-mer frequency, TF over GST control); in [6], 1.3 fold enrichment (6-mer frequency, TF over GST control). Besides, the binding signal was 1.4 fold enrichment (6-mer frequency, TF over GST control) in assay [7]; 1.22 fold enrichment (6-mer frequency, TF over GST control) in [8]; 1.25 fold enrichment (6-mer frequency, TF over GST control) in assay [9]; 1.27 fold enrichment (6-mer frequency, TF over GST control) in [10].
